Data reported in the supplement of paper PMC7156485.
± gives the standard deviation of the averaged measurements.

Legend:
Settings in all cases: concentration: 10 µM; 24 h
[1] = tested on: HCC1569; assay: cell number relative to DMSO (% of DMSO); higher = more cells (less growth inhibition / toxicity)
Method in brief: (§1)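 H1.0 nuclear intensity or cell number is expressed as percent of the plate control, with the median of replicates taken. HCC1569 and TDF cells were treated with compounds at 10 µM for 24 h at 37 °C, in triplicate, then fixed and immunostained for H1.0 with DAPI as a nuclear stain. HCC1569 values were smoothed to correct for positional effects.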

[2] = tested on: TDF; assay: as above
Method in brief: as §1

[3] = tested on: TDF; assay: H1.0 immunofluorescence intensity relative to DMSO (% of DMSO); higher = stronger H1.0 induction, active = 120 or more
Method in brief: as §1

[4] = tested on: HCC1569; assay: H1.0 immunofluorescence intensity relative to DMSO (% of DMSO); higher = stronger H1.0 induction, active = 140 or more
Method in brief: as §1
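Wherever H1.0 immunofluorescence intensity relative to DMSO is given: TDF is a line of transformed human dermal fibroblasts of mesenchymal origin.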
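Wherever cell number relative to DMSO is given: TDF denotes transformed human dermal fibroblasts of mesenchymal origin.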

| Structure (SMILES) | cell number [1] | cell number [2] | H1.0 immunofluorescence intensity [3] | H1.0 immunofluorescence intensity [4] |
| --- | --- | --- | --- | --- |
| CC(C)n1c(C=CC(O)CC(O)CC(=O)O)c(-c2ccc(F)cc2)c2ccccc21 (configuration not stated) [Fluvastatin] | 96.3 | 64.5 | 148 (active) | 103 (inactive) |
| Cc1ccccc1N1CCN(S(=O)(=O)CC23CCC(CC2NC(=O)C(N)CCS(C)(=O)=O)C3(C)C)CC1.Cl (configuration not stated) | 101 | 104 | 94.1 (inactive) | 99 (inactive) |
| CN(C)CCOC(C)(c1ccccc1)c1ccccn1.O=C(O)CCC(=O)O (configuration not stated) [Doxylamine succinate] | 99.5 | 101 | 97.5 (inactive) | 87.7 (inactive) |
| C#CC1(O)CCC2C3CCC4=Cc5oncc5CC4(C)C3CCC21C (configuration not stated) [Danazol] | 97.02 ± 0.7 | 98.36 ± 0.75 | 95.4 (inactive) | 100 (inactive) |
| CN(N=O)C(=O)NC1C(O)OC(CO)C(O)C1O (configuration not stated) [Streptozocin] | 101 | 102 | 96.1 (inactive) | 87.6 (inactive) |
| Cl.Cl.NCCSSCCN [Cystamine dihydrochloride] | 97.5 | 107 | 93.4 (inactive) | 101 (inactive) |
| c1ccc(-c2ccc(C(c3ccccc3)n3ccnc3)cc2)cc1 (configuration not stated) [Bifonazole] | 101 | 98.2 | 86.2 (inactive) | 122 (inactive) |
| C=C1C(=O)OC2C1CCC(=C)C1CCC(=C)C12 (configuration not stated) [Dehydrocostus lactone] | 83.9 | 64.3 | 110 (inactive) | 103 (inactive) |
| CCCCCC(O)C=CC1C(O)CC(O)C1CC=CCCCC(=O)O (configuration not stated) [Prostaglandin F2a] | 97.3 | 107 | 97.6 (inactive) | 112 (inactive) |
| COc1ccc2cc(OCC3(C(=O)O)CN(C(=O)c4ccc(F)cc4)C3)ccc2c1 | 105 | 103 | 93.7 (inactive) | 95.8 (inactive) |
| COc1cc(OC)cc(C(CNc2ncnc3c2ncn3C2OC(CO)C(O)C2O)c2ccccc2C)c1 (configuration not stated) | 101 | 103 | 94.5 (inactive) | 100 (inactive) |
| O=C(O)c1ccccc1C(=O)Nc1ccc(-c2ccccc2)cc1 [2-[([1,1'-biphenyl]-4-ylamino)carbonyl]benzoic acid] | 104 | 99.9 | 98.7 (inactive) | 95.6 (inactive) |
| O=C(NCCNCC(O)COc1ccc(O)cc1)N1CCOCC1.O=C(O)C=CC(=O)O (configuration not stated) [Xamoterol hemifumarate] | 104 | 98.5 | 88.7 (inactive) | 109 (inactive) |
| C#CCN1C(C)=C(C(=O)OC)C(c2cccc([N+](=O)[O-])c2)C(C(=O)OCC)=C1C (configuration not stated) | 97.2 | 107 | 89.2 (inactive) | 103 (inactive) |
| Nc1nc2ccccc2c2ccccc12 [6-phenanthridinamine] | 88.1 | 64.8 | 97.8 (inactive) | 117 (inactive) |
| [N-]=[N+]=Nc1ccc(C(=O)CSCC(NC(=O)CCC(N)C(=O)O)C(=O)NCC(=O)O)cc1 (stereo not drawn) [S-(p-Azidophenacyl)glutathione] | 103 | 105 | 95.5 (inactive) | 79.9 (inactive) |
| COc1ccc(S(=O)(=O)Nc2nc(-c3cccc([N+](=O)[O-])c3)cs2)cc1OC | 102 | 92.4 | 102 (inactive) | 97.7 (inactive) |
| CC(C)N=c1cc2n(-c3ccc(Cl)cc3)c3ccccc3nc-2cc1Nc1ccc(Cl)cc1 | 89.6 | 72.2 | 109 (inactive) | 118 (inactive) |
| CC(C)CC(NC(=O)C(Cc1ccccc1)NC(=O)c1cnccn1)B(O)O (configuration not stated) [Bortezomib] | 34.2 | 10.2 | 144 (active) | 59.7 (inactive) |

| Structure (SMILES) | cell number [1] | cell number [2] | H1.0 immunofluorescence intensity [3] | H1.0 immunofluorescence intensity [4] |
| --- | --- | --- | --- | --- |
| CCCCCCCCCCCCCCCCOCC(CO)OC (configuration not stated) [1-Hexadecyl-2-O-methyl-glycerol] | 103 | 109 | 95.3 (inactive) | 98.4 (inactive) |
| O=c1cc(N2CCOCC2)oc2c1ccc1ccccc12 [DNA-PK Inhibitor II] | 98.1 | 97.4 | 92.5 (inactive) | 112 (inactive) |
| Cc1ccc(=O)n(-c2ccccc2)c1 [Pirfenidone] | 102 | 103 | 90.3 (inactive) | 92.5 (inactive) |
| OCC1OC(n2cnc3c(NCCc4ccccc4)ncnc32)C(O)C1O (configuration not stated) [N6-2-Phenylethyladenosine] | 99.4 | 113 | 87.8 (inactive) | 101 (inactive) |
| O[C@@H]1[C@@H](O)[C@H](OC/C=C/c2ccccc2)O[C@H](CO[C@@H]2OC[C@H](O)[C@H](O)[C@H]2O)[C@H]1O | 97 | 103 | 100 (inactive) | 90.3 (inactive) |
| CCCCS(=O)(=O)N[C@@H](Cc1ccc(OCCCCC2CCNCC2)cc1)C(=O)O.Cl.O | 99.8 | 102 | 97.7 (inactive) | 104 (inactive) |
| N[C@H](C(=O)O)c1cc(O)cc(O)c1 [(S)-3,5-Dihydroxyphenylglycine] | 101 | 105 | 96.4 (inactive) | 97.4 (inactive) |
| CC(C)(C)NCC(O)COc1cccc2[nH]c(=O)[nH]c12.Cl (racemic) | 97.7 | 110 | 93.5 (inactive) | 97.9 (inactive) |
| NCCCS(=O)(=O)[O-].[Na+] [3-Amino-1-propanesulfonic acid sodium] | 94.4 | 99.3 | 93.2 (inactive) | 91.9 (inactive) |
| COc1cc(NS(=O)(=O)c2ccc(N)cc2)nc(OC)n1 [Sulfadimethoxine] | 103 | 109 | 96.7 (inactive) | 92.3 (inactive) |
| CC(=O)NCCOC(=O)[C@H](Oc1cccc(C(F)(F)F)c1)c1ccc(Cl)cc1 | 104 | 100 | 95.3 (inactive) | 104 (inactive) |
| Cc1ncc([N+](=O)[O-])n1CC(C)O (configuration not stated) [Secnidazole] | 102 | 96.6 | 93.5 (inactive) | 107 (inactive) |
| CN(C)CCC=C1c2ccccc2Sc2ccc(Cl)cc21.Cl [Chlorprothixene hydrochloride] | 90.2 | 106 | 116 (inactive) | 127 (inactive) |
| CC(C)NCC(O)c1ccc(O)c(O)c1.O=C(O)C(O)C(O)C(=O)O (stereo not drawn) [R(-)-Isoproterenol (+)-bitartrate] | 99.2 | 79.3 | 99 (inactive) | 120 (inactive) |
| C=Cc1c(C)c2cc3[nH]c(cc4nc(cc5nc(cc1[nH]2)C(C)=C5CCC(=O)O)C(CCC(=O)O)=C4C)c(C)c3C=C [Protoporphyrin IX disodium] | 103 | 86.7 | 100 (inactive) | 100 (inactive) |
| CCC(=O)OC(OP(=O)(CCCCc1ccccc1)CC(=O)N1CC(C2CCCCC2)CC1C(=O)O)C(C)C (configuration not stated) [Fosinopril] | 99.8 | 86 | 96 (inactive) | 101 (inactive) |
| CCOC(=O)C1=C(C)NC(C)=C(C(=O)OCC)C1c1ccccc1C=CC(=O)OC(C)(C)C [Lacidipine] | 93.2 | 93.4 | 98.1 (inactive) | 125 (inactive) |
| O=C(O)C(=S)Cc1ccc(I)cc1 [(2Z)-3-(4-iodophenyl)-2-sulfanyl-2-propenoic acid] | 106 | 104 | 95.6 (inactive) | 94.8 (inactive) |
| NC(=O)c1ccc2[nH]ccc2c1 | 108 | 97.1 | 101 (inactive) | 94.2 (inactive) |
